Screening results deposited in PubChem by Johns Hopkins Ion Channel Center.
KCNQ2 block: inhibitors of rat KCNQ2 potassium channel | 310,000 tested, 1.1% active | B-score at 10 µM | AID 2156 | O88943 | CHO-K1 KCNQ2, FluxOR thallium flux, 20 min; stronger effect = lower value;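 active = fluorescence ratio B-score at most minus 3 library SDs, with starting brightness B-score within 2 library SDs, cut at about -5.5 in these data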
Target sequence (O88943 whole entry, looked up): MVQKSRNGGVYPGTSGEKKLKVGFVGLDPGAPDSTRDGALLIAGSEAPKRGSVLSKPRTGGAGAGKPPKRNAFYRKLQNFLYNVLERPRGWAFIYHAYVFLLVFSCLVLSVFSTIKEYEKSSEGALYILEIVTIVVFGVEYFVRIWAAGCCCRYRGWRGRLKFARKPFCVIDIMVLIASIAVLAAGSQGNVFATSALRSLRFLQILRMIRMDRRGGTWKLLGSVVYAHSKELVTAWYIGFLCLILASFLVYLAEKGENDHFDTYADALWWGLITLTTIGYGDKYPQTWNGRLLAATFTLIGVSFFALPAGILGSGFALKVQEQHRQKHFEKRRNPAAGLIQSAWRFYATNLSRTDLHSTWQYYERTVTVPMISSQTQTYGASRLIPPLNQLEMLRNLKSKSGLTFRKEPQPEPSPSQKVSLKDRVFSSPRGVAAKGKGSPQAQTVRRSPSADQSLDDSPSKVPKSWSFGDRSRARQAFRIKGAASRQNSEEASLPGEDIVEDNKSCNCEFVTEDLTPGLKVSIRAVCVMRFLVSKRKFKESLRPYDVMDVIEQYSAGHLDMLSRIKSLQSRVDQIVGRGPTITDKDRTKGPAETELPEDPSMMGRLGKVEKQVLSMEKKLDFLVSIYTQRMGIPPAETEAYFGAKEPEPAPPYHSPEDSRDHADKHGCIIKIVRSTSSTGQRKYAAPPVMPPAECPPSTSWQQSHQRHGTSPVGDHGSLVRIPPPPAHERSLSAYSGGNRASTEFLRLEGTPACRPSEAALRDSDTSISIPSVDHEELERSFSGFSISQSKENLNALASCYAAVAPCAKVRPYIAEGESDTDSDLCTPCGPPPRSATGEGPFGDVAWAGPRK
KCNQ2 pot: KCNQ2 (rat) channel potentiation. O88943. CHO-K1 KCNQ2, FluxOR thallium flux fluorescence; stronger effect = higher value. B-score at 10 µM. 310,000 tested, 0.54% active. AID 2239;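 active = fluorescence ratio B-score at least 3 SD of library B-scores, with initial fluorescence B-score within 3 of them, cut at about 5.3 in these data; same plate scores as AID 2156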;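 note: B-score of peak minus minimum over baseline fluorescence ratio after K+ and Tl+ stimulus; positive B-score means potentiation of KCNQ2 with more thallium influx and brighter signal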
KCNQ2 inh conf: confirmation of rat KCNQ2 potassium channel inhibitors; KCNQ2-expressing cells, thallium flux, inhibition; stronger effect = lower value; activity change, negative = inhibition, % at 10 µM; AID 493025; shares compounds with KCNQ2 block; 1,000 tested, 57% active;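 note: 0% = vehicle wells and values are ratio percent relative to vehicle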
KCNQ1 spec: human KCNQ1 activity in KCNQ2 inhibitor specificity screen; 1,000 tested, 15% active; AID 493026; activity change, negative = inhibition, % at 10 µM; shares compounds with KCNQ2 block; KCNQ1-expressing cells, FluxOR thallium flux fluorescence; stronger effect = lower value;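 active = activity change at least 3 SD of negative controls below their mean in both duplicate wells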;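 note: CHO cells stably transfected with KCNQ1 and depolarized by potassium stimulus; peak minus minimum fluorescence over baseline after thallium addition; 0% = vehicle negative control and -100% = blank without thallium stimulus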
CHO Tl ctr: counter-screen for KCNQ2 inhibitors: effect in parental CHO cells; AID 493029; shares compounds with KCNQ2 block; activity change, % at 10 µM; thallium flux counter-screen; stronger effect = lower value; 1,000 tested, 14% active;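 note: 0% = vehicle negative controls with stimulus buffer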
KCNQ2 inh confirm: blocks rat KCNQ2 current in automated patch clamp. calls only at 10 µM. KCNQ2-expressing cells. 550 tested, 49% active. shares compounds with KCNQ2 block
Kir21 confirm: confirmation of mouse Kir2.1 potassium channel inhibitors | Kir2.1-expressing cells, FluxOR thallium flux fluorescence; stronger effect = lower value | 2,300 tested, 41% active | Tl flux remaining, % of negative control (stronger effect = lower value), % at 10 µM | shares compounds with KCNQ2 pot | AID 2032;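 active = Primary-screen hit whose thallium flux fell at least 3 control SD below untreated wells in both duplicates, with normal baseline fluorescence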;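 note: 0% = blank wells without stimulus and 100% = stimulated no-compound controls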
HEK293 ctr: parental HEK293 activity in Kir2.1 inhibitor counter-screen; shares compounds with KCNQ2 pot; parental HEK293 cells, FluxOR thallium flux fluorescence; 0% = unstimulated blank wells; FluxOR signal as % of negative control (100 = no effect), % at 10 µM; 2,300 tested, 19% active; AID 2105;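 active = dye signal at least 3 control SD above or below untreated wells in both duplicates, raw fluorescence within 3, either direction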;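 note: percent is based on the flux ratio of peak minus minimum fluorescence over baseline F0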
An asterisk follows results filed as active; i = inactive; nt = no result shown; + = active, no number. In the library only some 1.6% were active in any assay of this set; here they are far more common. Unless noted, the rule behind the calls is not given here.

SMILES	KCNQ2 block	KCNQ2 pot	others
Cc1ccccc1N1CCN(C2CCCN(C(=O)Cc3c(C)noc3C)C2)CC1 (configuration not stated)	i	0.9
COc1ccc(-n2c(/C=C/c3ccc4c(c3)OCO4)nc3ccccc3c2=O)cc1	i	nt
COc1cccc(OP(=O)(Nc2ccccc2)Oc2cccc(OC)c2)c1	-7.07*	-7.07
Cn1cc(C(=O)N2CCOCC2)c2ccccc21	i	nt
c1ccc2c(CN3CCCCC3)c[nH]c2c1	i	nt
Cc1ccccc1OCCCn1cc(C(=O)C(=O)N2CCOCC2)c2ccccc21	i	nt
O=C1NC(=O)N(c2ccccc2)C(=O)/C1=C/c1coc2ccc(O)cc2c1=O	-7.09*	-7.09
O=P(NS(=O)(=O)c1ccccc1)(Oc1ccccc1)Oc1ccccc1	i	0.11
N#Cc1ccccc1Cn1cc(C(=O)c2cccs2)c2ccccc21	i	nt
COC(=O)C1=C(c2cccc(OC)c2OC)C[C@@H]2CC[C@H]1N2C(=O)NCc1ccccc1	i	nt
Cc1nn(Cc2ccccc2)c(Cl)c1C(=O)NC1CCCc2ccccc21 (configuration not stated)	i	nt
CCOP(=O)(OCC)C(NC(=O)c1cccc(C)c1)C(Cl)(Cl)Cl (configuration not stated)	i	0.7
COc1ccc(NC(=O)C2C3CCC(O3)C2C(=O)O)c(OC)c1 (configuration not stated)	i	1
CCC(C#N)(CC)P(=S)(c1ccccc1)c1ccccc1	-8.64*	-8.64	KCNQ2 inh conf=i;KCNQ1 spec=i;CHO Tl ctr=i
COc1cccc(-n2c(/C=C/c3ccc(O)c(O)c3)nc3ccccc3c2=O)c1	-6.91*	-6.91	KCNQ2 inh conf=-28.0%*;KCNQ1 spec=i;CHO Tl ctr=i;KCNQ2 inh confirm=i
CC(C)(C#CC(=O)O)OOC(c1ccccc1)(c1ccccc1)c1ccccc1	-11*	-11
O=c1c2ccccc2nc(-c2cccs2)n1-c1ccccc1	i	nt
CN(C)c1ccc(/C=C/C=C/c2sc3ccccc3[n+]2C)cc1	i	0.07
Cc1ccc(/C=C2/Sc3ccc(C(=O)N4CCC5(CC4)OCCO5)cc3NC2=O)cc1	i	0.55
CCCN1CCc2cccc3c2[C@H]1Cc1ccc(O)c(O)c1-3	-6.03*	-6.03
O=c1c2ccccc2nc(-c2ccc(Cl)cc2Cl)n1-c1nccs1	i	nt
Cc1ccc(-n2c(C)nc3cc(Cl)ccc3c2=O)nc1	i	nt
C[C@]12CCC3=C4CCC(=O)C=C4CC[C@H]3C1CC[C@@H]2O (some centres not stated)	i	1.1
CCCN(CC1CC1)CC(O)c1ccccc1 (configuration not stated)	i	nt
CCc1nc2ccc(Br)cc2c(=O)n1-c1ccccc1C(F)(F)F	i	nt
SMILES	KCNQ2 block	KCNQ2 pot	others
CN(C)c1ccc(/C=C2/C(=N\O)C3CCN2CC3)cc1	i	nt
CC(C)(C)NC(=S)/N=C(\N)N[N+](=O)[O-]	i	nt
Cc1nc2ccccc2c(=O)n1-c1ccccc1[N+](=O)[O-]	i	1.1
Fc1ccc(C2=CCN(C(c3ccc(Cl)cc3)c3nnnn3Cc3ccccc3)CC2)cc1 (configuration not stated)	i	nt
O=C(c1cc(C(=O)NCc2ccccc2)c(=O)n(Cc2ccccc2)c1)c1cc(Br)ccc1O	-8.25*	-8.25	KCNQ2 inh conf=-33.5%*;KCNQ1 spec=-39.0%*;CHO Tl ctr=-32.0%*;KCNQ2 inh confirm=i
Cc1ccc(OCC(=O)N2CCN(C3CCC(c4ccccc4)CC3)CC2)cc1 (configuration not stated)	-6.25*	-6.25
CN(CC(=O)Nc1ccccc1-c1ccccc1)C1CCCCC1	-6.38*	-6.38
Cc1cc(OCC(=O)N2C[C@H]3C[C@@H](C2)c2cccc(=O)n2C3)c2c(C)cc(=O)oc2c1	i	nt
COc1cc(/C=C/[N+](=O)[O-])ccc1O	-7.11*	-7.11	KCNQ2 inh conf=-32.5%*;KCNQ1 spec=-30.5%*;CHO Tl ctr=-23.5%*;KCNQ2 inh confirm=i
CCN(CC)c1ccc(/C=C/[N+](=O)[O-])cc1	-8.76*	-8.76	KCNQ2 inh conf=-75.0%*;KCNQ1 spec=-79.5%*;CHO Tl ctr=-76.5%*;KCNQ2 inh confirm=i
O=P(NCc1ccccc1)(Oc1ccccc1)Oc1ccccc1	-6.87*	-6.87	KCNQ2 inh conf=i;KCNQ1 spec=i;CHO Tl ctr=i
CC(C)[C@H]1C(=O)O[C@@H]2CCN3CC=C(COC(=O)[C@](C)(O)[C@]1(C)O)[C@H]23	i	nt
COc1ccc(N2C(=O)/C(=C/C=C/c3ccccc3[N+](=O)[O-])C(=O)NC2=S)cc1	i	nt
O=C1NC(=O)C(=Cc2ccc(-c3ccc(F)cc3O)o2)C(=O)N1	i	nt
O=C1NC(=O)C(=Cc2coc3ccc(O)cc3c2=O)C(=O)N1	-5.81*	-5.81
CCOC(=O)c1c(NC(=O)c2c(N)n(CCCOC)c3nc4ccccc4nc23)sc2c1CCCC2	i	1.29
O=P(Nc1ccccc1)(Nc1ccccc1)Oc1ccc(Cl)cc1	-9.69*	-9.69	KCNQ2 inh conf=i;KCNQ1 spec=i;CHO Tl ctr=i
CCCCCn1c(=O)c(C(=O)NC(C)c2ccccc2)c(O)c2ccccc21 (configuration not stated)	i	nt
Cc1cc(C=O)c(C)n1C1CC1	i	0.62
NC(N)=N/N=C/c1cn(-c2ccccc2)nc1-c1cccs1	-11.3*	-11.3	KCNQ2 inh conf=i;KCNQ1 spec=i;CHO Tl ctr=i
CCCC1(CCC)C(=O)NC(=NCc2ccccc2)NC1=O	-10.3*	-10.3	KCNQ2 inh conf=-36.5%*;KCNQ1 spec=i;CHO Tl ctr=i;KCNQ2 inh confirm=+
CCN(CC)c1ccc(CC2C(=O)N(C)C(=O)N(C)C2=O)cc1	i	nt
CN1CCc2nc(SCc3cccc(Br)c3)c(C#N)cc2C1	i	nt
Clc1ccc(COC(Cn2ccnc2)c2ccc(Cl)cc2Cl)c(Cl)c1 (configuration not stated)	-7.31*	-7.31	KCNQ2 inh conf=-38.0%*;KCNQ1 spec=-42.0%*;CHO Tl ctr=-34.5%*;KCNQ2 inh confirm=i
C[C@]12C=CC(=O)C=C1CC[C@@H]1C2CC[C@]2(C)OC(=O)CCC12 (some centres not stated)	i	0.62
Cc1ccc(S(=O)(=O)N(C)C/N=C(\N)N[N+](=O)[O-])cc1	i	0.1
CCOC(=O)c1c(NC(NC(=O)CF)C(Cl)(Cl)Cl)sc2c1CCCC2 (configuration not stated)	-8.37*	-8.37	KCNQ2 inh conf=-29.0%*;KCNQ1 spec=i;CHO Tl ctr=i;KCNQ2 inh confirm=i
Cc1ccc2c(c1)cc1c(=O)n(CC(=O)N3CCC4(CC3)OCCO4)nc(C)n12	i	nt
Oc1ccc(-[n+]2c(-c3ccccc3)cc(-c3ccccc3)cc2-c2ccccc2)cc1	-6.93*	-6.93	KCNQ2 inh conf=-27.0%*;KCNQ1 spec=i;CHO Tl ctr=i;Kir21 confirm=44.5%*;HEK293 ctr=73.5%*
